Data taken from the supplement of paper PMC3334620.
Whole data set: some 33,000 sequences, median “E-score (-0.5 to 0.5)” near -0.0014, cut for the highest 2% near 0.25. For the sample, the highest values were picked, then their nearest neighbours and some sequences at random.

Each sequence was assayed against T1, Cad1 (UniProt P24813) (assay: PBM E-score (8-mer binding enrichment) (E-score (-0.5 to 0.5)); higher = stronger / more preferred TF binding). Details: protein concentration: 100 nM; construct: GST-full length.
T1 sequence: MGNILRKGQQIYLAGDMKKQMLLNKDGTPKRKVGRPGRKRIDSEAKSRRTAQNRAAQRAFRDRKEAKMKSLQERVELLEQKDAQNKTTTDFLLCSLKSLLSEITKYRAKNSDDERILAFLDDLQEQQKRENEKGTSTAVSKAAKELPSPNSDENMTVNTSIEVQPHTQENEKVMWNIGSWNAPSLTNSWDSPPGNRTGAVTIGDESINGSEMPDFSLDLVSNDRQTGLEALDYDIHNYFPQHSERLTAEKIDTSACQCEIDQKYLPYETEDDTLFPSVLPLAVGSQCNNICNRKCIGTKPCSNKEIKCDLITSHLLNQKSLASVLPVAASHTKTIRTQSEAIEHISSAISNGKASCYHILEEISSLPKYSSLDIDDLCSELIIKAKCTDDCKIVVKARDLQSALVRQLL
Procedure: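 Universal 'all 10-mer' protein binding microarrays (Agilent AMADID 015681) probed with GST-tagged S. cerevisiae TFs (full-length or DBD) made by in vitro transcription/translation (PURExpress), about 100-200 nM. Bound TF was detected with fluorescent anti-GST. Each ungapped 8-mer (which stands for itself and its reverse complement) is scored by the PBM enrichment score (E-score), a modified Wilcoxon-Mann-Whitney statistic from -0.5 to +0.5, computed with the Universal PBM Analysis Suite. Scale: above 0.35 generally sequence-specific binding.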

Row | Sequence | PBM E-score
1 | GCGCGCGC | 0.417
2 | CCGTCGAC | -0.0671
3 | CCGCGCGA | 0.295
4 | AATATCCC | -0.00553
5 | CCCGCCTA | 0.0947
6 | CGTCAAGC | -0.0629
7 | AGTCCACA | -0.141
8 | AAATTAAC | 0.0173
9 | CGCGGATC | 0.0644
10 | ATCCGGAC | 0.131
11 | CACCATCA | 0.0657
12 | AATCGTGA | 0.0886
13 | CGACCATA | -0.0443
14 | ACACCAAC | -0.0461
15 | CTACCTCA | -0.107
16 | CATCCTGC | 0.0554
17 | CACGATGC | -0.0719
18 | AATATTCA | 0.157
19 | CTGACCAA | 0.276
20 | CAGGGCTC | -0.158
21 | CTGACAAA | 0.444
22 | CCCCTAAC | -0.15
23 | CACGAGCC | -0.209
24 | CTAGCTAC | -0.0695
25 | CCTTATCA | 0.257

Row | Sequence | PBM E-score
26 | AATATTCT | 0.126
27 | CGATCGCA | 0.169
28 | AGATCCCG | 0.281
29 | GAATCAAA | 0.0378
30 | CCACCATA | -0.0653
31 | AGATTTCC | 0.185
32 | TCATTCAA | 0.13
33 | ATAACAAA | 0.312
34 | ACTAATTC | 0.306
35 | AGCGAAGA | -0.118
36 | AGCGCTTC | 0.122
37 | GGTGGGTA | -0.0656
38 | ATGGCCAG | 0.273
39 | AAACGTTG | -0.0452
40 | TCGGTACA | -0.0456
41 | AATTACTG | 0.14
42 | CAACTTAA | 0.0842
43 | CATATTAG | 0.179
44 | AGCGATTC | -0.021
45 | GATTACAA | 0.294
46 | ACCTTCAT | -0.0561
47 | CATAATGA | 0.0454
48 | CGATCACA | 0.204
49 | GGTAATTA | 0.186
50 | AAAGATTA | 0.152

Row | Sequence | PBM E-score
51 | AAATGATC | -0.133
52 | GATATACA | 0.0899
53 | ACGCGCGA | 0.139
54 | ATTATCGA | 0.107
55 | CATAATAA | -0.0382
56 | CTGCCGCA | -0.0367
57 | GTTTACTA | 0.195
58 | AAGCGATA | 0.103
59 | GACTATCC | -0.0732
60 | CTCACGTA | -0.0707
61 | ATGACGTC | 0.0734
62 | CCGAAGCG | -0.22
63 | TTAATTAA | 0.0562
64 | GAACATAA | 0.111
65 | AACGCGAG | 0.115
66 | CACAAATA | 0.259
67 | TCTGAACA | 0.184
68 | AAGTCATG | 0.0989
69 | AGAATTCT | 0.278
70 | TAAACTAA | 0.186
71 | GATAACTA | 0.1
72 | ATGGTCGC | -0.127
73 | TATTTTAA | 0.107
74 | AACACGAT | 0.123
75 | ATAAATAA | 0.239

Row | Sequence | PBM E-score
76 | GGAGCGCC | -0.252
77 | CGCACCGA | -0.0919
78 | TGTGAAAA | 0.103
79 | CATCGCGC | 0.051
80 | AGCATCCA | -0.168
81 | ATACATAA | 0.12
82 | TGCTAGCA | 0.263
83 | CCTGCTAG | -0.182
84 | GTCTAGTA | 0.0789
85 | AATTATAT | 0.29
86 | CTCGCCAC | -0.0198
87 | CTAATCGC | 0.0731
88 | ATTTAATA | 0.316
89 | ACGGAACC | 0.218
90 | ACTCGAAA | -0.0505
91 | TCAACGAA | 0.0907
92 | AATATTAC | 0.347
93 | TAGAGTCA | -0.321
94 | GAACTTCA | 0.066
95 | AACGCGCT | 0.0463
96 | GGATCCGA | -0.00022
97 | ATTATTAA | 0.384
98 | CTACCTAA | 0.0375
99 | GGACAAAA | 0.0884
100 | CCTGGGGC | -0.343

Row | Sequence | PBM E-score
101 | CAAGGGAC | -0.0828
102 | AATTTATA | 0.241
103 | AAACGAAC | 0.0751
104 | AATAAGAT | 0.039
105 | ATCAGCAT | 0.192
106 | GAGAGAAA | 0.14
107 | ACCGCGCG | 0.225
108 | TCCTGACA | 0.125
109 | GCGCAGTA | 0.149
110 | ATCGAACG | -0.0756
111 | CCTTGGGA | -0.00782
112 | TATGCGCA | 0.0953
113 | TCCCGCGA | 0.0875
114 | TAAGCTTA | 0.378
115 | ATAATCCG | 0.119
116 | ATAATACC | 0.215
117 | GGAGCGTA | 0.0102
118 | GCGGCTTA | 0.227
119 | AACACGTG | 0.217
120 | AAATACTA | 0.0416
121 | AGTACGCG | 0.26
122 | CTAGTAAA | 0.0669
123 | CTATTAGA | -0.057
124 | CATTCGGC | -0.0238
125 | CATATTAA | 0.272

Row | Sequence | PBM E-score
126 | CGCTGACC | 0.117
127 | CTATCAAC | 0.219
128 | GCTGAACC | -0.0931
129 | GTGACAAA | 0.229
130 | GACATATA | 0.0919
131 | AAGGGGGT | -0.389
132 | GTACGCAA | 0.0953
133 | CCTCCATA | -0.254
134 | ATTGGTCC | 0.0438
135 | GTATGATA | 0.23
136 | CTAGCTAG | 0.279
137 | GTGTAATA | 0.194
138 | GGCGGCTA | 0.0654
139 | CTCACCGA | -0.12
140 | AATATATG | 0.236
141 | CGCATGCC | 0.252
142 | CTTGGCTC | -0.149
143 | CAGACCCA | -0.175
144 | CTACTGCC | -0.162
145 | ATAATTTC | 0.154
146 | AAGCACAT | 0.254
147 | AACGTAAT | 0.261
148 | TAAGAACA | 0.275
149 | CAGAGACC | -0.145
150 | TTACCTAA | 0.334

Row | Sequence | PBM E-score
151 | CTGCATTA | 0.014
152 | CGCGCGTA | 0.152
153 | CGCGCGCG | 0.214
154 | AGGTAAAC | 0.105
155 | CGCGCAGC | 0.103
156 | CAACTAGG | 0.079
157 | CTAGCCCA | -0.145
158 | ACGTTAAC | 0.102
159 | AACGGAAG | 0.114
160 | AGGATTAT | -0.0734
161 | ATGCTCCG | -0.114
162 | GACTACGA | -0.0382
163 | CCGCAGAA | 0.179
164 | CGCGCGGC | 0.261
165 | AGCGAAAA | -0.0296
166 | AATTTAAT | 0.252
167 | ATTGTTAA | 0.0122
168 | GATTTATA | 0.319
169 | ATAATTGG | -0.0135
170 | GTATTCAA | 0.14
171 | AATACACA | 0.144
172 | AAACATAG | -0.0611
173 | GGCCTCAA | -0.0369
